This passage reports binding signal results from article PMC11006913.

Test in all cases: PBM; 200 nM protein, PBS
Details in all cases: dsDNA, one strand shown

Assay [1] has as its target T1, SIX6 (Homo sapiens, UniProt O95475 114-200, L167I).
T1 sequence: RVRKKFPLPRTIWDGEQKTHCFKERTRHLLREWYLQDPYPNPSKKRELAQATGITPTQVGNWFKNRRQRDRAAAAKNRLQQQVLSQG

The target of assay [2] is T2, SIX6 (Homo sapiens, UniProt O95475 114-200, L143V).
T2 sequence: T1 sequence with L30V, I54L

For assay [3], the target named is T3, SIX6 (Homo sapiens, UniProt O95475 114-200, H141N).
T3 sequence: T1 sequence with H28N, I54L

Assay [4] concerns the target T4, SIX6 (Homo sapiens, UniProt O95475 114-200, T165P).
T4 sequence: T1 sequence with T52P, I54L

The target of assay [5] is T5, SIX6 (Homo sapiens, UniProt O95475 114-200, L167M).
T5 sequence: T1 sequence with I54M

Assay [6] has as its target T6, SIX6 (Homo sapiens, UniProt O95475 114-200, L143M).
T6 sequence: T1 sequence with L30M, I54L

In assay [7] the target is T7, SIX6 (Homo sapiens, UniProt O95475 114-200, L143I).
T7 sequence: T1 sequence with L30I, I54L

In assay [8] the target is T8, SIX6 (Homo sapiens, UniProt O95475 114-200, T165G).
T8 sequence: T1 sequence with T52G, I54L

Assay [9] concerns the target T9, SIX6 (Homo sapiens, UniProt O95475 114-200, T139Q).
T9 sequence: T1 sequence with T26Q, I54L

Assay [10] concerns the target T10, SIX6 (Homo sapiens, UniProt O95475 114-200, T165A).
T10 sequence: T1 sequence with T52A, I54L

Assay [11] deals with T11, SIX6 (Homo sapiens, UniProt O95475 114-200, L167V).
T11 sequence: T1 sequence with I54V

The target in assay [12] is T12, SIX6 (Homo sapiens, UniProt O95475 114-200).
T12 sequence: T1 sequence with I54L

Assay [13] concerns the target T13, SIX6 (Homo sapiens, UniProt O95475 114-200, T165I).
T13 sequence: T1 sequence with T52I, I54L

Assay [14] deals with HOXA2 (Homo sapiens, UniProt O43364 129-215, R185T).
The target in assay [15] is HOXA2 (Homo sapiens, UniProt O43364 129-215, R185K).
Assay [16] addresses HOXA2 (Homo sapiens, UniProt O43364 129-215, Y150S).
The target of assay [17] is HOXA2 (Homo sapiens, UniProt O43364 129-215).

Where a chain is given by its changes, count along the chain named.

HOXA2 (Homo sapiens, UniProt O43364 129-215, R185T), sequence (O43364 129-215 R185T): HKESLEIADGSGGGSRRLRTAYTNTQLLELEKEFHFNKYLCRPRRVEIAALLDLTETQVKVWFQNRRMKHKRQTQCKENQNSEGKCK
HOXA2 (Homo sapiens, UniProt O43364 129-215, R185K), sequence (O43364 129-215 R185K): as the sequence (O43364 129-215 R185T) above, with T57K counted along it
HOXA2 (Homo sapiens, UniProt O43364 129-215), sequence (O43364 129-215): as the sequence (O43364 129-215 R185T) above, with T57R counted along it
HOXA2 (Homo sapiens, UniProt O43364 129-215, Y150S), sequence (O43364 129-215 Y150S): as the sequence (O43364 129-215 R185T) above, with Y22S, T57R counted along it

Turning to CCGGGCGC, the binding signal with SIX6 [1] is 8.78 upbm affinity estimate (log intensity, higher = more binding, comparable within an allelic series); with SIX6 [2], 8.67 upbm affinity estimate (log intensity, higher = more binding, comparable within an allelic series); in the assay with SIX6 [3], 8.71 upbm affinity estimate (log intensity, higher = more binding, comparable within an allelic series); with SIX6 [4] it was 8.75 upbm affinity estimate (log intensity, higher = more binding, comparable within an allelic series); in the assay with SIX6 [5], 8.72 upbm affinity estimate (log intensity, higher = more binding, comparable within an allelic series); with SIX6 [6] it was 8.66 upbm affinity estimate (log intensity, higher = more binding, comparable within an allelic series). In addition, the binding signal with SIX6 [7] is 8.69 upbm affinity estimate (log intensity, higher = more binding, comparable within an allelic series); with SIX6 [8] it was 8.73 upbm affinity estimate (log intensity, higher = more binding, comparable within an allelic series); in the assay with SIX6 [9], 8.6 upbm affinity estimate (log intensity, higher = more binding, comparable within an allelic series); in the assay with SIX6 [10] it was 8.69 upbm affinity estimate (log intensity, higher = more binding, comparable within an allelic series); with SIX6 [11], 8.69 upbm affinity estimate (log intensity, higher = more binding, comparable within an allelic series); with SIX6 [12], 8.66 upbm affinity estimate (log intensity, higher = more binding, comparable within an allelic series). For the same sequence, the binding signal in the assay with SIX6 [13] was 8.72 upbm affinity estimate (log intensity, higher = more binding, comparable within an allelic series).

On to CTGGCCCA, for which the binding signal in the assay with SIX6 [1] is 8.9 upbm affinity estimate (log intensity, higher = more binding, comparable within an allelic series); with SIX6 [2] it was 8.81 upbm affinity estimate (log intensity, higher = more binding, comparable within an allelic series); with SIX6 [3], 8.95 upbm affinity estimate (log intensity, higher = more binding, comparable within an allelic series); with SIX6 [4], 8.96 upbm affinity estimate (log intensity, higher = more binding, comparable within an allelic series); with SIX6 [5], 8.89 upbm affinity estimate (log intensity, higher = more binding, comparable within an allelic series); in the assay with SIX6 [6] it was 8.86 upbm affinity estimate (log intensity, higher = more binding, comparable within an allelic series). Moreover, the binding signal was 8.87 upbm affinity estimate (log intensity, higher = more binding, comparable within an allelic series) in the assay with SIX6 [7]; 8.92 upbm affinity estimate (log intensity, higher = more binding, comparable within an allelic series) with SIX6 [8]; 7.24 upbm affinity estimate (log intensity, higher = more binding, comparable within an allelic series) with HOXA2 [14]; 8.93 upbm affinity estimate (log intensity, higher = more binding, comparable within an allelic series) in the assay with SIX6 [9]; 8.92 upbm affinity estimate (log intensity, higher = more binding, comparable within an allelic series) in the assay with SIX6 [10]; 10.3 upbm affinity estimate (log intensity, higher = more binding, comparable within an allelic series) with HOXA2 [15]. The binding signal in the assay with SIX6 [11] was 8.88 upbm affinity estimate (log intensity, higher = more binding, comparable within an allelic series); with SIX6 [12] it was 8.94 upbm affinity estimate (log intensity, higher = more binding, comparable within an allelic series); with SIX6 [13] it was 8.95 upbm affinity estimate (log intensity, higher = more binding, comparable within an allelic series); with HOXA2 [16] it was 10.4 upbm affinity estimate (log intensity, higher = more binding, comparable within an allelic series); in the assay with HOXA2 [17], 7.1 upbm affinity estimate (log intensity, higher = more binding, comparable within an allelic series).

CCCCAGCG: the binding signal with SIX6 [1] was 9.09 upbm affinity estimate (log intensity, higher = more binding, comparable within an allelic series); with SIX6 [2], 8.99 upbm affinity estimate (log intensity, higher = more binding, comparable within an allelic series); in the assay with SIX6 [3] it was 9.25 upbm affinity estimate (log intensity, higher = more binding, comparable within an allelic series); in the assay with SIX6 [4], 9.01 upbm affinity estimate (log intensity, higher = more binding, comparable within an allelic series); with SIX6 [5] it was 9.24 upbm affinity estimate (log intensity, higher = more binding, comparable within an allelic series); with SIX6 [6], 9.04 upbm affinity estimate (log intensity, higher = more binding, comparable within an allelic series). The binding signal is 9 upbm affinity estimate (log intensity, higher = more binding, comparable within an allelic series) in the assay with SIX6 [7]; 9.14 upbm affinity estimate (log intensity, higher = more binding, comparable within an allelic series) with SIX6 [8]; 9.23 upbm affinity estimate (log intensity, higher = more binding, comparable within an allelic series) in the assay with SIX6 [9]; 9.18 upbm affinity estimate (log intensity, higher = more binding, comparable within an allelic series) in the assay with SIX6 [10]; 9.13 upbm affinity estimate (log intensity, higher = more binding, comparable within an allelic series) with SIX6 [11]; 9.15 upbm affinity estimate (log intensity, higher = more binding, comparable within an allelic series) with SIX6 [12]. The binding signal in the assay with SIX6 [13] was 9.2 upbm affinity estimate (log intensity, higher = more binding, comparable within an allelic series).

As to CCCTCGGC, the binding signal in the assay with SIX6 [1] is 9.06 upbm affinity estimate (log intensity, higher = more binding, comparable within an allelic series); with SIX6 [2] it was 8.91 upbm affinity estimate (log intensity, higher = more binding, comparable within an allelic series); in the assay with SIX6 [3], 9.09 upbm affinity estimate (log intensity, higher = more binding, comparable within an allelic series); with SIX6 [4], 8.86 upbm affinity estimate (log intensity, higher = more binding, comparable within an allelic series); with SIX6 [5], 9.04 upbm affinity estimate (log intensity, higher = more binding, comparable within an allelic series); in the assay with SIX6 [6], 9.07 upbm affinity estimate (log intensity, higher = more binding, comparable within an allelic series). Moreover, the binding signal is 8.97 upbm affinity estimate (log intensity, higher = more binding, comparable within an allelic series) in the assay with SIX6 [7]; 9.07 upbm affinity estimate (log intensity, higher = more binding, comparable within an allelic series) with SIX6 [8]; 9.11 upbm affinity estimate (log intensity, higher = more binding, comparable within an allelic series) in the assay with SIX6 [9]; 8.99 upbm affinity estimate (log intensity, higher = more binding, comparable within an allelic series) with SIX6 [10]; 8.92 upbm affinity estimate (log intensity, higher = more binding, comparable within an allelic series) in the assay with SIX6 [11]; 9.04 upbm affinity estimate (log intensity, higher = more binding, comparable within an allelic series) in the assay with SIX6 [12]. The binding signal with SIX6 [13] is 9.03 upbm affinity estimate (log intensity, higher = more binding, comparable within an allelic series).

Regarding CGGGCCCC, the binding signal with SIX6 [1] was 8.63 upbm affinity estimate (log intensity, higher = more binding, comparable within an allelic series); in the assay with SIX6 [2] it was 8.6 upbm affinity estimate (log intensity, higher = more binding, comparable within an allelic series); with SIX6 [3], 8.71 upbm affinity estimate (log intensity, higher = more binding, comparable within an allelic series); with SIX6 [4], 8.8 upbm affinity estimate (log intensity, higher = more binding, comparable within an allelic series); with SIX6 [5], 8.68 upbm affinity estimate (log intensity, higher = more binding, comparable within an allelic series); in the assay with SIX6 [6], 8.6 upbm affinity estimate (log intensity, higher = more binding, comparable within an allelic series). Further, the binding signal with SIX6 [7] was 8.75 upbm affinity estimate (log intensity, higher = more binding, comparable within an allelic series); with SIX6 [8] it was 8.71 upbm affinity estimate (log intensity, higher = more binding, comparable within an allelic series); with SIX6 [9], 8.68 upbm affinity estimate (log intensity, higher = more binding, comparable within an allelic series); in the assay with SIX6 [10] it was 8.73 upbm affinity estimate (log intensity, higher = more binding, comparable within an allelic series); with SIX6 [11], 8.59 upbm affinity estimate (log intensity, higher = more binding, comparable within an allelic series); in the assay with SIX6 [12], 8.64 upbm affinity estimate (log intensity, higher = more binding, comparable within an allelic series). The binding signal in the assay with SIX6 [13] was 8.66 upbm affinity estimate (log intensity, higher = more binding, comparable within an allelic series).
